Hit rate of the full screen: of about 290,000 compounds, about 27,000 (9.3%) were called active. The entries come from a sample that favours actives as a whole. A number with no mark means an inactive call. Cut-off read from the data, not from the text of the source: active = inhibition mostly above about 28% (no sharp cut-off); inactive = mostly below about 43%.

This assay is described as follows: A qHTS for Small Molecule Inhibitors of Shiga Toxin. Note: 0% is about no effect. Particulars: Vero cells, Shiga toxin protein synthesis inhibition reporter; at 38.7 µM, hits give high values. (Quantitative high-throughput screening tests each substance at several concentrations.)
For the compound `O=C(Cn1c(=S)nc2ccccn21)N1CCc2ccccc2C1`, the inhibition (usually the relative decrease from the control value, in per cent) was 38.4%.

For the compound `O=c1c2cc([N+](=O)[O-])ccc2nc2n1CCC2`, the inhibition is -7.31%.

On to `CCOC(=O)N1CCN(S(=O)(=O)c2ccc(Br)cc2)CC1`, for which the inhibition is 9.83%.

Turning to `CCOc1ccc(NC(=O)COc2ccc(S(=O)(=O)N3CCCC3)cc2)cc1`, the inhibition was 22.6%.

`O=C(NNS(=O)(=O)c1ccc(F)cc1)C1CCCCC1`: the inhibition was -10.2%.

Consider `COc1ccccc1N1CCN(S(=O)(=O)c2ccc3c(c2)NC(=O)CS3)CC1`, for which the inhibition was 16.6%.

Take `O=S(=O)(O)c1nc2ccccc2n1Cc1ccc(Cl)cc1Cl`: the inhibition is -6.41%.

Consider `CN(C)CCNC(=O)c1[nH]nc2c1CCc1ccccc1-2`, for which the inhibition is 35.7%.

Regarding `CC(NC(=O)C1CCCN(S(=O)(=O)c2ccc(-n3cnnn3)cc2)C1)c1ccc(F)cc1` (stereo not given), the inhibition was -5.87%.

On to `Nc1nc(Nc2ccccc2F)nc(NC2CCCCC2)c1[N+](=O)[O-]`, for which the inhibition was 2.97%.

`CC(=O)N1c2ccc(S(=O)(=O)N3CCCC(C(=O)Nc4cccc(F)c4)C3)cc2CC1C` (stereo not given): the inhibition is -2.88%.

Consider `CCOc1cccc(/C=N/NC(=S)NCCN2CCOCC2)c1O`, for which the inhibition was 22.8%.

For the compound `COc1ccc(/C=C/C(=O)c2ccc(OC)cc2O)cc1`, the inhibition was 42.2% (active).

Turning to `CC(Cc1cccs1)NCc1ccc(Cl)cc1` (stereo not given), the inhibition was -11.1%.

With `Cc1cc(C)cc(OCC(=O)NNC(=O)c2cc3ccccc3oc2=O)c1`, the inhibition is 38.5%.

With `COc1cc(C(=O)NCc2ccncc2)cc(Br)c1OCc1ccccc1`, the inhibition was -9.85%.

In the case of `Cc1nn(Cc2ccc(Cl)cc2)c(Cl)c1/C=N/NC(=O)c1cccnc1`, the inhibition is -8.32%.

As for `O=C1/C(=C/c2cccs2)CCc2ccccc21`, the inhibition is 85.4% (active).

`COc1ccccc1N1CCN(C(=O)CSc2nnc(-c3ccoc3C)o2)CC1`: the inhibition is 31.6%.

As for `O=C(O)Cc1sc(-c2ccccc2)nc1-c1cccs1`, the inhibition is 47.2%.

As to `CC(C)C(=O)Nc1cccc(NC(=O)c2ccc([N+](=O)[O-])cc2Cl)c1`, the inhibition is 16.6%.

For `Nc1cccc2c1C(=O)N(Cc1nnc(-c3ccccc3Br)o1)C2=O`, the inhibition is 18.9%.

As for `Brc1ccccc1C1N=C(c2ccccc2)NO1` (stereo not given), the inhibition was 85.7% (active).

In the case of `O=C(Nc1ccc2c(c1)OCCO2)c1ccc(Cl)c(S(=O)(=O)N2CCCCC2)c1`, the inhibition is 147% (active).

As for `Cc1ccccc1CSc1nnc(-c2ccccc2)c(=O)[nH]1`, the inhibition is -6.33%.

With `Nc1nc(SCc2cccc(Br)c2)n[nH]1`, the inhibition was 14.2%.

In the case of `Cc1ccc(NC(=O)NC(=O)N(C2CCCCC2)S(=O)(=O)c2ccccc2)cc1`, the inhibition is 0% (active).

For `COc1ccc(-c2cc(C(=O)NC(C(=O)O)C(C)C)c(C)o2)cc1OC` (stereo not given), the inhibition was 46.9%.

Regarding `Cc1ccc(S(=O)(=O)N/N=C(\c2ccccc2)C2CC2)cc1`, the inhibition is -3.31%.

In the case of `CC(=O)Nc1ccc(NC(=O)CSc2nnnn2-c2ccccc2F)cc1`, the inhibition was 61.1%.

Regarding `O=C1c2ccccc2C(Nc2ccc3c(c2)OCCO3)N1Cc1ccco1` (stereo not given), the inhibition is 75.3% (active).

With `COc1ccc(-c2[nH]nc(-c3ccccc3)c2-c2nc3ccccc3[nH]2)cc1`, the inhibition was -19.5%.

`Cc1nn2c(=O)cc(COC(=O)c3ccc(NC(=O)C(C)(C)C)cc3)nc2s1`: the inhibition was 35.5%.

Regarding `COc1ccccc1N1CCC(N2CCN(CC(C)(C)C)C(CCO)C2)CC1` (stereo not given), the inhibition was -5.66%.

Take `O=C(COC(=O)c1cccs1)Nc1ccccc1Cl`: the inhibition was 36.9% (active).

`CC(C)[C@H](NC(=O)N1CCn2c1nc1ccccc12)C(=O)NCCc1ccccc1`: the inhibition was 31.8%.

As for `COc1ccc(Br)cc1C(=O)Nc1cccc(C)c1C`, the inhibition was 26.5%.

With `CCOc1ccc(OCc2cccc(C(=O)N(CC)CC)c2)cc1`, the inhibition is 160% (active).

`O=C(CC1C(=O)NCCN1Cc1ccc(-c2ccccc2)cc1)NCC1CCOCC1` (stereo not given): the inhibition was -14.6%.

On to `CCOc1cc(C(=S)N2CCOCC2)ccc1OS(=O)(=O)c1ccc(Br)cc1`, for which the inhibition was 1.09%.

Turning to `Cc1nccn1CC(=O)N/N=C/c1ccc(O)c(O)c1`, the inhibition is -15.2%.

`Cc1cc(Cl)c2oc(C(=O)N(C)C(C)c3ccccn3)c(C)c2c1` (stereo not given): the inhibition was 50.1% (active).

As to `CCc1cccc(C)c1NS(=O)(=O)c1c(C)nc2sccn2c1=O`, the inhibition is -3.6%.

Consider `Fc1ccc(/C=N/Nc2nc(-c3cccnc3)nc3ccccc23)cc1`, for which the inhibition is 47.7% (active).

Take `CCOC(=O)N1CCN(Cc2nnc(-c3ccccc3Cl)o2)CC1`: the inhibition was -5.19%.

Consider `CCOc1cc2[nH]c(=S)n(Cc3ccc(C(=O)N4CCN(C)CC4)cc3)c(=O)c2cc1OCC`, for which the inhibition is 6.6%.

Take `O=c1c2c(-c3ccccc3)ccnc2[nH]n1-c1ccccc1`: the inhibition was 38.7%.

For `COc1ccc(-c2cc(=O)oc3cc(OCC(=O)N[C@@H](Cc4c[nH]c5ccccc45)C(=O)O)ccc23)cc1`, the inhibition was 1.78%.

For the compound `CC(NC(=O)CNC(=O)Cc1cccc2ccccc12)c1ccc(S(N)(=O)=O)cc1` (stereo not given), the inhibition was -8.32%.

For the compound `CCn1c(SCC(=O)NNC(=O)c2ccc(OC)cc2)nnc1C(C)C`, the inhibition is -2.63%.

For `Cc1ccc(C(=O)N/C(=C\c2cn(S(=O)(=O)N(C)C)c3ccccc23)C(=O)N2CCCC2)cc1`, the inhibition is -2.9%.

Regarding `CCOCCCN(C)C1CCN(C(=O)c2oc3ccccc3c2NC(=O)Cc2cccc([N+](=O)[O-])c2)CC1`, the inhibition is 18.7%.

On to `COc1ccccc1N(C)C(=O)c1cc(S(=O)(=O)N2CCc3ccccc32)cn1C`, for which the inhibition is 8.5%.

`COc1ccc(C2CC(c3ccc([N+](=O)[O-])cc3)=NN2C(C)=O)cc1` (stereo not given): the inhibition was 37.4% (active).

Consider `Cc1cccc(N2C(=O)C3C(c4ccccc4)OC4(C(=O)c5ccccc5C4=O)C3C2=O)c1` (stereo not given), for which the inhibition was -11.8%.

On to `CCC(C)(C)NC(=O)CN(C(=O)C(=O)Nc1ccc2c(c1)OCCO2)C(C)(C)CC`, for which the inhibition was 15.3%.

With `CCC(=O)N1CCc2cc(S(=O)(=O)CCC(=O)N3CCN(c4ccccc4F)CC3)ccc21`, the inhibition was 0.463%.

As for `CCc1ccc(NC(=O)N2CCN(c3ccccc3)CC2)cc1`, the inhibition was 20.1%.

Regarding `CN(C)c1ccc(-c2nnc(-c3cccnc3)o2)cc1`, the inhibition was 104% (active).

As for `Cc1ccc(CN2C(=O)N/C(=C/c3cc(C)n(-c4ccccn4)c3C)C2=O)cc1`, the inhibition is 31.1%.

As to `CN(CCO)c1ccc(/C=N/Nc2nncc3ccccc23)cc1`, the inhibition was 41.9% (active).

With `Nc1ccc(-c2sc(N)nc2-c2ccccc2)cc1`, the inhibition was -12.4%.

As to `O=C(CN1CCSCC1)N/N=C/c1ccc(Cl)cc1`, the inhibition is 29.2%.

In the case of `Cc1cc(NC(=O)CSc2nc(=O)cc(N)n2-c2ccc(F)cc2)no1`, the inhibition is 9.91%.

Turning to `O=S(=O)(Cc1noc(-c2ccc(OC(F)(F)F)cc2)n1)c1ccc(F)cc1`, the inhibition is 60.4%.

On to `CC(=O)NCCc1nc2cc(NC(=O)c3ccccc3)ccc2n1C`, for which the inhibition was 38.3%.

On to `c1ccc(-c2ccc(OCCN3CCOCC3)cc2)cc1`, for which the inhibition is 86.3% (active).

`O=C(OCCN1C(=O)c2ccccc2C1=O)Oc1ccccc1`: the inhibition was -2.38%.

Turning to `Cc1cc(C)c2nc(-c3ccco3)cc(C(=O)O)c2c1`, the inhibition was -7.1%.

`CSc1ccc(S(=O)(=O)N2CCC(C(=O)NCCc3ccccc3)CC2)cc1`: the inhibition is 56.2%.

Turning to `Cc1ccc(-c2ccc(=O)n(Cc3ccc(F)cc3Cl)n2)cc1`, the inhibition was -3.36%.

`NS(=O)(=O)c1ccccc1NC(=O)c1c(O)c2ccccc2[nH]c1=O`: the inhibition is 86% (active).

Regarding `CCC(=O)Nc1nnc(S(=O)(=O)N2CCCc3ccccc32)s1`, the inhibition was -3.3%.

Take `CCCC(=O)Nc1ccc(Cl)c(NC(=O)c2ccc(Br)o2)c1`: the inhibition is -13.8%.

`Cc1ccc(NC(=O)c2oc3ccccc3c2C)c([N+](=O)[O-])c1`: the inhibition is 46.2% (active).

As to `O=C(Nc1ccc([N+](=O)[O-])cc1)C1CC12CCC2` (stereo not given), the inhibition was 76.1% (active).

As for `CC(=O)c1cnc(-c2ccccc2)s1`, the inhibition was 59% (active).

On to `Clc1c(OCCCn2ccnc2)ccc2ccccc12`, for which the inhibition is 17.6%.

For the compound `O=C(CCS(=O)(=O)c1ccc(Br)cc1)NCCc1ccc(Cl)cc1`, the inhibition was -14.4%.

For `CC1C(=O)Nc2ccccc2N1C(=O)c1c(F)cccc1F` (stereo not given), the inhibition was -5.2%.

In the case of `CC(C)(C)NS(=O)(=O)c1ccc(NC(=O)NC2CCCCC2)cc1`, the inhibition was 56.6%.

Take `COCCCNC(=O)C1CC(=O)N(CCc2ccc(F)cc2)C1` (stereo not given): the inhibition was -8.38%.

In the case of `CCn1ccnc1CN(C)C(=O)c1cc(COc2ccc(-n3cncn3)cc2)on1`, the inhibition is 13.3%.

In the case of `Cc1nc2ccccc2nc1N/N=C/c1ccc(O)cc1O`, the inhibition is 55.6% (active).

Consider `CC(=O)Nc1ccc(S(=O)(=O)Oc2ccc(Br)cc2C(=S)N2CCOCC2)cc1`, for which the inhibition is -12.5%.

With `O=C(NCc1ccc(F)cc1)C1CCN(C(=O)Nc2ccc(F)cc2)CC1`, the inhibition was -9.53%.

As for `CCOc1ccccc1NS(=O)(=O)c1c[nH]c(C(=O)OC)c1`, the inhibition was -3.38%.

As for `CCOC(=O)c1cnc(Nc2nc3ccccc3o2)nc1CSC(=S)N1CCCCC1`, the inhibition is 36.8%.

Take `Cc1ccc(S(=O)(=O)NCCCn2ccnc2)cc1C(=O)NC(C)C`: the inhibition was -5.57%.

For `CSc1nnc(NC(=O)c2nc(S(=O)(=O)Cc3ccc(C)cc3)ncc2Cl)s1`, the inhibition is 85.5% (active).

As for `CCOC(=O)c1c(-c2ccccc2)oc2cc(Br)c(O)cc12`, the inhibition is -8.35%.

Take `CCOCCCNC(=O)c1cn(CC(C)C)c(=O)c2c1c1ccccc1n2C`: the inhibition is -4%.

As for `Cc1cc(C(=O)COC(=O)c2cccs2)c(C)n1-c1c(C)n(C)n(-c2ccccc2)c1=O`, the inhibition is 14.6%.

`CC(C)c1ccc(Cc2nnc(NCCCO)[nH]c2=O)cc1`: the inhibition is -6.37%.

Turning to `COc1ccc(CN2CCN(Cc3ccc(OC)c(OC)c3OC)CC2)cc1`, the inhibition is -4.07%.

For the origin of these results see PubChem BioAssay AID2315 (National Center for Advancing Translational Sciences (NCATS), 2010).
